In the supplement of paper PMC12024529:

Test system: HEK293 WT BDD-FVIII-Gluc
Assay: secreted FVIII-Gluc luciferase Z-score vs DMSO control; higher = more FVIII-Gluc secretion
Conditions: 5 µM
Method: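 Natural plant-compound library (480 compounds, ST catalogue IDs) screened on HEK293 cells stably expressing WT BDD-FVIII-Gaussia luciferase fusion at 5 µM. Secreted Gluc activity in the medium is given as a Z-score relative to DMSO controls.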

Compound	secreted FVIII-Gluc luciferase Z-score
CC(C)(C)[C@]1(O)C[C@@H]2OC(=O)C[C@@]23C(=O)O[C@@H]2OC(=O)[C@H](O)[C@]213	-0.32
CC(C)C1(NC(=O)[C@@H]2C=C3c4cccc5[nH]cc(c45)C[C@H]3N(C)C2)O[C@@]2(O)[C@@H]3CCCN3C(=O)[C@H](Cc3ccccc3)N2C1=O (stereo not given in full)	1.35
C/C=C/c1ccc2c(c1)OCO2	0.131
C[C@@H](CO)NC(=O)[C@@H]1C=C2c3cccc4[nH]cc(c34)C[C@H]2N(C)C1	0.475
CC(=O)N1C[C@@H]2C[C@H](C1)c1cccc(=O)n1C2	-0.118
CCN1C[C@@]2(COC)C3[C@@H](OC)[C@H]4C1[C@@]3(C1C[C@@]3(O)[C@H](OC(=O)c5ccccc5)C1[C@]4(OC(C)=O)[C@@H](O)[C@@H]3OC)[C@@H](OC)C[C@H]2O (stereo not given in full)	-0.523
COc1cc2c(c(OC)c1OC)-c1ccc(O)c(=O)cc1[C@@H](NC(C)=O)CC2	0.222
C=C[C@H]1CN2CCC1CC2c1[nH]c2ccccc2c1CCO (stereo not given in full)	0.502
CCCCCC[C@H]1C(=O)O[C@H](C)[C@H](NC(=O)c2cccc(NC=O)c2O)C(=O)O[C@@H](C)[C@@H]1OC(=O)CC(C)C	-3.29
CN[C@H]1CCc2cc(OC)c(OC)c(OC)c2-c2ccc(OC)c(=O)cc21	-3.62
C=C(C)[C@@H]1[C@H]2OC(=O)[C@@H]1[C@]1(O)C[C@H]3O[C@]34C(=O)O[C@H]2[C@]14C	0.972
COc1cc2c(cc1O)-c1c(O)c(OC)cc3c1[C@H](C2)N(C)CC3	0.6
COc1ccn(C)c(=O)c1C#N	-0.599
COc1ccc(CC2c3cc(OC)c(OC)cc3CCN2C)cc1OC (stereo not given)	-1.36
O=c1cccc2n1C[C@@H]1CNC[C@H]2C1	0.0778
CCC12CCCN3CCC4(c5ccc(OC)c(O)c5N(C(C)=O)C4CC1)C32 (stereo not given)	0.655
CN1CC[C@@]2(C)c3cc(O)ccc3N(C)[C@@H]12	-0.624
COc1cc([C@@H]2c3cc4c(cc3[C@H](O)[C@H]3COC(=O)[C@H]23)OCO4)cc(OC)c1OC	-3.94
C=C(C)[C@H]1Cc2c(ccc3c2O[C@@H]2COc4cc(OC)c(OC)cc4[C@@H]2C3=O)O1	-5.82
CN1CCc2cc3c(cc2[C@H]1[C@H]1OC(=O)c2c1ccc1c2OCO1)OCO3	0.159

Compound	secreted FVIII-Gluc luciferase Z-score
C[C@]1(C(=O)O)CCC[C@]2(C)c3cc(O)ccc3CC[C@@H]12	-1.23
C[C@]12CC[C@H](O)C[C@@H]1CC[C@@H]1[C@@H]2CC[C@]2(C)C(=O)CC[C@@H]12	0.049
OC[C@@H]1CCCN2CCCC[C@H]12	-0.141
CCN1CC2(COC(=O)c3ccccc3N3C(=O)CC(C)C3=O)CC[C@H](OC)[C@@]34C5C[C@@H]6[C@@H](OC)C[C@@](O)(C5[C@H]6OC)[C@](O)([C@@H](OC)C23)[C@@H]14.[O-][Cl+3]([O-])([O-])O (stereo not given in full)	0.461
COc1cc2c(c(OC)c1OC)-c1ccc(OC)c(=O)cc1C(NC(C)=O)CC2 (stereo not given)	-6.65
COc1ccc(Cc2nccc3cc(OC)c(OC)cc23)cc1OC	-0.721
CC(=O)OC1CC(OC2C(O)CC(OC3C(O)CC(OC4CCC5(C)C(CCC6C5CC(O)C5(C)C(C7=CC(=O)OC7)CCC65O)C4)OC3C)OC2C)OC(C)C1OC1OC(CO)C(O)C(O)C1O (stereo not given)	-4
CC(=O)c1c(O)c(C)c(O)c(Cc2c(O)c3c(c(C(=O)/C=C/c4ccccc4)c2O)OC(C)(C)C=C3)c1O	-1.16
COc1cc2c(cc1O)C[C@H]1c3c(cc(OC)c(O)c3-2)CCN1C	0.61
CN1C[C@@H](CO)C=C2c3cccc4[nH]cc(c34)CC21 (stereo not given in full)	0.731
CN1CCc2cc3c(cc2[C@H]1[C@@H]1OC(=O)c2c1ccc1c2OCO1)OCO3	0.754
CCCN1C[C@H](CSC)C[C@@H]2c3cccc4[nH]cc(c34)C[C@H]21	0.385
O=CN1C[C@@H]2C[C@H](C1)c1cccc(=O)n1C2	0.583
CN[C@@H](Cc1c[nH]c2ccccc12)C(=O)O	0.0662
NCC(O)c1cccc(O)c1 (stereo not given)	0.434
c1cncc(C2CCCCN2)c1 (stereo not given)	-0.711
C[C@H]1C(=O)O[C@H]2CCN3CC=C(COC(=O)[C@](C)(O)[C@@]1(C)O)C23 (stereo not given in full)	0.0827
CC1CCC2C(C)C(=O)OC3OC4(C)CCC1C32OO4 (stereo not given)	-0.111
O=C1CCCC2[C@@H]3CCCN4CCC[C@H](CN12)[C@H]34 (stereo not given in full)	0.572
CN1[C@@H]2CC[C@H]1CC(OC(=O)C(CO)c1ccccc1)C2 (stereo not given in full)	-0.395
